Laboratory results taken from PubChem BioAssay (NCI).
The panel holds about 83,000 compounds, 20% with a hit somewhere; the sample as a whole holds those more often.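 Negative percent growth values reflect cell death: -40 means 40% of the cells present at the start died, and -100 means all died.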 A number with no mark means an inactive call. Active and inactive are the calls of the source.

These molecules were tested on UO-31 renal (assay: NCI-60 one-dose screen, 48 h (100 = growth as untreated, 0 = no growth, -100 = all killed)). Conditions: 10 µM.
Protocol: Growth inhibition of the UO-31 human tumor cell line is measured as a screen for anti-cancer activity. Cells are grown in 96 well plates and exposed to the test compound for 48 hours. Compounds are tested at a single concentration, which is 10^-5 M for most compounds. The reported endpoint is percent growth (GI% or GIPRCNT), where numbers from 0 - 100% represent growth inhibition, and numbers from -100% - 0 represent cell death. For example, a value of 40 represents 60% growth inhibition. A value of 0 means no net growth occurred over the course of the experiment. A value of -40 indicates 40% of cells at the beginning of the experiment died by the end of the experiment. A value of -100 means all cells are dead at the end of the experiment.
NCI-60 Human Tumor Cell Lines Screen was performed using the standard one-dose NCI protocol, which is described in more detail at https://dtp.cancer.gov/discovery_development/nci-60/default.htm.
Compounds with GIPRCNT values below 10 were considered active. Activity score was based on GIPRCNT using the following formula: […]
Score is 0 for GIPRCNT values of 100 or above, 50 for GIPRCNT values of 0, and 100 for GIPRCNT values of -100.
`COc1cc(-c2nc3ccc(C)cc3[nH]2)ccc1OCc1nnc(-c2ccccc2Br)o1` showed a growth of 61.8%. `C#CCOc1cc(N(CC)CC)ccc1C(C(=O)NC(C)(C)C)N(C(=O)C1CCc2cc(F)ccc2O1)c1ccc(F)cc1F` (stereo not given) was tested, and the growth was 27.7%. `O=C(CN1CCN(c2ncnc3c2cnn3-c2ccccc2)CC1)Nc1ccc(Br)cc1` was tested, and the growth was -77% (active). With `O=C(CSc1nc2ccccc2c(=O)n1-c1ccc(Cl)cc1)Nc1ccc(-c2nc3ccccc3[nH]2)cc1` the growth was -39.1% (active). In the case of `O=C1NC(=S)S/C1=C\c1cn(-c2ccccc2)nc1-c1ccc([N+](=O)[O-])cc1`, the growth is reported as 14%. In the case of `Cn1cc(-c2cc3nc(-c4c[nH]c5ccccc45)cc(N)n3n2)c2cc(Cl)ccc21`, the growth is reported as -97.7% (active). In the case of `CC1(C)CC[C@]2(C(=O)O)CC[C@]3(C)C(=CCC4[C@@]5(C)C[C@@H](O)[C@@H]6OC(c7cccc(F)c7)OC[C@@]6(C)C5CC[C@]43C)C2C1` (stereo not given in full), the growth is reported as 34.2%. With `O=C1NC2C=CC=CC2/C1=C1/SC(=S)N(C2CC(=O)N(c3ccc(Br)cc3)C2=O)C1=O` (stereo not given) the growth was 68.3%. `CCOc1ccc(/C=N/NC(=O)Cn2nc(Cc3ccc(OC)cc3)c3onc(C)c3c2=O)cc1` was tested, and the growth was 2.46% (active). With `Cn1cc(-c2nnc(N)nc2-c2c[nH]c3ccccc23)c2cc(Br)cnc21` the growth was 24.7%. Molecule `Cn1cc(/C=C(/SS/C(=C/c2cn(C)c3cccc(C(=O)O)c23)C(=O)O)C(=O)O)c2c(C(=O)O)cccc21` has a growth of 88.1%. `COc1ccc(-n2c(SCC(=O)NNS(=O)(=O)c3ccccc3)nc3ccc(Cl)cc3c2=O)cc1` was tested, and the growth was 63.5%. With `Cn1cc(-c2cc(N)n3nc(-c4cn(C)c5ccccc45)cc3n2)c2cc(F)ccc21` the growth was -82.4% (active). In the case of `CCOC(=O)C1=C(N)N(c2ccc(C)cc2)C2=C(C(=O)CC(C)(C)C2)C1c1ccccc1Br` (stereo not given), the growth is reported as 76%. For `COc1ccccc1-n1cc(C#N)c(N)c1C(=O)c1ccc(Cl)cc1Cl`, the growth was 42.4%. `COc1cc(Nc2nc(O)c(/C=C3\C=Nc4ccccc43)s2)cc(OC)c1OC` was tested, and the growth was -48.9% (active). `COc1ccc(C2OC[C@@]3(C)C4CC[C@]5(C)C(CC=C6C7CC(C)(C)CC[C@]7(C(=O)O)CC[C@]65C)[C@@]4(C)C[C@@H](O)[C@@H]3O2)cc1` (stereo not given in full) gave a growth of 57.9%. Molecule `COc1ccc(C(=O)COc2ccc(NC(=O)Nc3ccccc3)cc2)cc1` has a growth of 80%. `CC(C)(C)c1cc(/C=C2\S/C(=N/c3ncn[nH]3)NC2=O)cc(C(C)(C)C)c1O` gave a growth of 15.1%. For `COc1cc2oc(-c3cccc(C(=O)Nc4ccc(Cl)cc4)c3)cc(=O)c2c(OCCNC(=O)[C@@H](N)CO)c1OC`, the growth was 91.1%. In the case of `COc1cccc(C(=O)CSc2nc(-c3ccc(OCc4ccccc4)c(OC)c3)c(C#N)c(=O)[nH]2)c1`, the growth is reported as 82.8%. In the case of `Cc1cc(N=C2NC(=O)/C(=C/c3cc(C(C)(C)C)c(O)c(C(C)(C)C)c3)S2)n[nH]1`, the growth is reported as 16.7%. `Cc1ccc(COc2ccc(NC(=O)Nc3ccc(Cl)c(C(F)(F)F)c3)cc2)cc1` showed a growth of 63.5%. Molecule `COc1ccc(C2c3sc4ccc(C)cc4c3Oc3nc(N)nc(N)c32)cc1` (stereo not given) has a growth of 60.5%. In the case of `O=C(CN1CCN(c2ncnc3c2cnn3-c2ccccc2)CC1)Nc1ccc(Cl)cc1`, the growth is reported as -60.5% (active). For `C#C[C@]1(O)CC[C@H]2[C@@H]3CC=C4c5sc(Nc6cc(C)cc(C)n6)nc5CC[C@]4(C)[C@H]3CC[C@@]21C`, the growth was -65.9% (active). In the case of `CCOC(=O)c1ccc(NC(=O)CSC(CC(=O)c2sc(Nc3ccccn3)nc2C)c2ccccc2F)cc1` (stereo not given), the growth is reported as -2.98% (active). `Cc1ccc2c(c1)C(=O)/C(=C/c1c[nH]c3ccccc13)S2` was tested, and the growth was 40.4%. `Cc1cc(N=C2NC(=O)S/C2=C\c2ccc(F)cc2)n[nH]1` showed a growth of 12.1%. In the case of `COc1cc2oc(-c3cccc(C(=O)Nc4ccc(Cl)cc4)c3)cc(=O)c2c(OCCN)c1OC`, the growth is reported as -81.1% (active). Work on `COc1cc(C2CC(c3ccc(Oc4ccc(Cl)cc4)cc3)=NN2c2nc(-c3ccc(Cl)cc3)c(C#N)c(N3CCOCC3)n2)cc(OC)c1OC` (stereo not given) yielded a growth of 79.2%. Molecule `CC1(C)CC(=O)C2=C(C1)N(Cc1ccc(C(=O)O)cc1)C1=C(C(=O)CC(C)(C)C1)C2c1ccc(Cl)cc1` has a growth of 81.6%. In the case of `O=[N+]([O-])c1cccc(-c2nnc3c(/C=C/c4ccccc4O)nc4ccccc4n23)c1`, the growth is reported as 41.8%. In the case of `O=C(c1ccc(F)cc1)C(c1c[nH]c2ccccc12)c1c[nH]c2ccccc12`, the growth is reported as 43.8%. `COc1ccc(Cn2cc(C#N)c(N)c2C(C)=O)c(OC)c1` was tested, and the growth was 96.4%. `COc1ccc(Cc2nn(CC(=O)N/N=C/c3ccc([N+](=O)[O-])cc3)c(=O)c3c(C)noc23)cc1` was tested, and the growth was 63%. In the case of `Cc1ccc(-c2nc(C#N)c(S(=O)(=O)N3CCN(S(C)(=O)=O)CC3)o2)cc1`, the growth is reported as 26.7%. `O=C(c1ccc(Cl)cc1)C(c1c[nH]c2ccccc12)c1c[nH]c2ccccc12` was tested, and the growth was -94.6% (active). Molecule `Fc1ccc(-c2csc(Nc3cccc(Nc4nc(-c5ccc(F)cc5)cs4)c3)n2)cc1` has a growth of 31.3%. For `C#C[C@]1(O)CC[C@H]2[C@@H]3CC=C4c5sc(Nc6ccc(C(F)(F)F)cn6)nc5CC[C@]4(C)[C@H]3CC[C@@]21C`, the growth was -23.8% (active).
